Screens deposited in PubChem by The Scripps Research Institute Molecular Screening Center.
Sampled rows, rich in hits. Any-hit rate of the full collection: about 0.81%.
NR5A2 inv ag = NR5A2 inverse agonism in reporter assay; 360,000 tested, 0.13% active; inhibition, % at 3.6 µM; HEK293T StAR-luciferase reporter, LRH-1 transfected, 24 h; AID 602396;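 active = inhibition above the mean inhibition of all tested compounds plus 3 SD, cut at about 73% in these data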
NCOA1 inh = human NCOA1 inhibition; Q15788; HEK293 GAL4-SRC1 luciferase reporter, luminescence; inhibition, % at 3.6 µM; 360,000 tested, 0.12% active; AID 588354;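 active = inhibition above the campaign mean plus 3 SD, with each screening campaign given its own cutoff, cut at about 60% in these data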
Target sequence (Q15788 whole entry, looked up, the tested form may be a part): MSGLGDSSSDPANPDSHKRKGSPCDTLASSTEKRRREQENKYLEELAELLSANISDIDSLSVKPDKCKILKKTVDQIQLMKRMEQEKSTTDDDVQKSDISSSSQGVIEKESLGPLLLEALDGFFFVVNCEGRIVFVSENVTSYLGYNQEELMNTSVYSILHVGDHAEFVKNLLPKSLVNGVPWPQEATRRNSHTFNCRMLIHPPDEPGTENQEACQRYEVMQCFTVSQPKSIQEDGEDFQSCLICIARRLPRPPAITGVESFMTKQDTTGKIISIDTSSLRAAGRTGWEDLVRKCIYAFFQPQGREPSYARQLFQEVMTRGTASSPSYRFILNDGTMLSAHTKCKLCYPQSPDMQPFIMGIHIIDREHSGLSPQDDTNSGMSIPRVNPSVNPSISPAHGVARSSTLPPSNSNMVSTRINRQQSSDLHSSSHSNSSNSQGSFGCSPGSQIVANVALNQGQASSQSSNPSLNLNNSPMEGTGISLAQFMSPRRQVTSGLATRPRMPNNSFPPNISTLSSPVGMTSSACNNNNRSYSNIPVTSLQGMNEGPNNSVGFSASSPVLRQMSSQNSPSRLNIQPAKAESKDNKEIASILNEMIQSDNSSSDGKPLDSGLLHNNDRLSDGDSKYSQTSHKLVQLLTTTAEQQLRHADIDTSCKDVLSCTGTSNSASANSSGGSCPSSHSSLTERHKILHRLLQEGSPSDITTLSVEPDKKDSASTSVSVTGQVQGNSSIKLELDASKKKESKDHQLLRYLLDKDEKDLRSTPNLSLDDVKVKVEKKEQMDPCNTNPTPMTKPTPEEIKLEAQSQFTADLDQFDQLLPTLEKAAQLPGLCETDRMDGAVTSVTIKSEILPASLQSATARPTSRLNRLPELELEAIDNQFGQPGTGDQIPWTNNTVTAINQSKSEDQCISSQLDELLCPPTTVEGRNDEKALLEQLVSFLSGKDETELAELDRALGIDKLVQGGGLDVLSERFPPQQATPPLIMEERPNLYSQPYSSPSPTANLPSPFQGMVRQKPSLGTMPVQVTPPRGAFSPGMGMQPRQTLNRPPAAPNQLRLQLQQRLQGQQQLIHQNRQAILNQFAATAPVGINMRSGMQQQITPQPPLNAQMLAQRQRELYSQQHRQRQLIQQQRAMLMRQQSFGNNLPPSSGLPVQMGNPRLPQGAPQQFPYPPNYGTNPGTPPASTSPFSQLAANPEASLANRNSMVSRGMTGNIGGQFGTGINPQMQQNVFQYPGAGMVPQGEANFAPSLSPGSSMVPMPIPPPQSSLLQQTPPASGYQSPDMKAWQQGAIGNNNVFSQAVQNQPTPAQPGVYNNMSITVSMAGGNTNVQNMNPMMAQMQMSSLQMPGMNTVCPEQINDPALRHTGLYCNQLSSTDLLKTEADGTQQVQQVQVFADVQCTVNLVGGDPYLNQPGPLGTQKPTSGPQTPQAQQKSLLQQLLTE
NCOA2 inhibitor = human SRC2 (NCOA2) inhibition. 370,000 tested, 0.17% active. AID 651957. HEK293 GAL4-SRC2 luciferase reporter, luminescence. inhibition, % at 9 µM. Q15596;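 active = inhibition above the mean inhibition of all tested compounds plus 3 SD, set per campaign, cut at about 52% in these data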
SRC3 inh = inhibitors of human steroid receptor coactivator 3 (SRC3); 360,000 tested, 0.17% active; Q9Y6Q9; inhibition, % at 3.6 µM; HEK293 GAL4-SRC3 luciferase reporter, luminescence;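 active = inhibition above a per-campaign cutoff, the mean of all compounds plus 3 SD, cut at about 60% in these data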;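 note: higher means less SRC3-driven luciferase light from the GAL4 reporter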
COUP-TFII inh = NR2F2 (human) inhibition, primary screen | inhibition, % at 8.6 µM | P24468 | 370,000 tested, 0.7% active | AID 686940 | HEK293T NGFI-A luciferase reporter, luminescence;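 active = inhibition above a per-plate cutoff, mean inhibition of test wells between control levels plus 3 SD, cut at about 38% in these data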;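 note: cells cotransfected with COUP-TFII expression vector driving the NGFI-A reporter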
Gal4-VP16 ctr = VP16 inhibition counter-screen for COUP-TFII; shares compounds with COUP-TFII inh; HEK293 Gal4-VP16 luciferase reporter, luminescence; inhibition, % at 8.5 µM; 2,500 tested, 25% active; in the data active = inhibition above about 13%
NR2F2 inh conf = confirmation of human COUP-TFII (NR2F2) inhibitors. inhibition, % at 8.5 µM. 2,500 tested, 45% active. AID 687008. HEK293 NGFI-A luciferase reporter, luminescence. shares compounds with COUP-TFII inh;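 active = mean inhibition over three repeats above a set limit taken from the earlier primary screen, cut at about 38% in these data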
Large screens that a line does not name were inactive (follow-up assays come after a bar, where shown); ! = repeats disagree.

Cc1ccccc1CNC(=O)C1CCC(CNS(=O)(=O)c2cccc3cccnc23)CC1 (centres undefined)	none (no result: NR5A2 inv ag, NCOA1 inh, SRC3 inh)
COc1ccc(NC(=O)CN(C)C(=O)c2cccc(S(=O)(=O)N3CCN(Cc4ccccc4)CC3)c2)cc1	none (no result: NCOA2 inhibitor, COUP-TFII inh)
COc1ccc2c(c1)N=C(c1[nH]c3ccccc3c1CCN1C(=O)c3ccccc3C1=O)[C@]2(O)CCN1C(=O)c2ccccc2C1=O	none (no result: NR5A2 inv ag, NCOA1 inh, NCOA2 inhibitor, SRC3 inh)
CCOC(=O)C1CCN(C(=O)C(C)(C)NC(=O)Nc2ccc(N(C)C)cc2)CC1	none (no result: NR5A2 inv ag, NCOA1 inh, NCOA2 inhibitor, SRC3 inh)
CC(C)N1CCc2c(sc(NC(=O)c3nc4ccccc4s3)c2C(N)=O)C1	COUP-TFII inh 38.1 | Gal4-VP16 ctr inactive | NR2F2 inh conf inactive
Cc1ccc(-n2c(-c3ccccc3)c[n+]3c2CCC3)cc1	none
C[n+]1c2n(c3ccccc31)N=C(c1ccc(Br)cc1)CS2	COUP-TFII inh 48 | Gal4-VP16 ctr 20 | NR2F2 inh conf 51
Nc1ccc2ccc(O)cc2c1	none
CCc1ccc(CCNC(=O)OCCCN2CCC3(CCC(c4ccccc4)CC3)C2=O)cc1 (centres undefined)	COUP-TFII inh 41 (no result: NR5A2 inv ag, NCOA1 inh, SRC3 inh) | Gal4-VP16 ctr inactive | NR2F2 inh conf inactive
Cc1cc(Br)c(S(=O)(=O)NCc2ccncc2)cc1C	COUP-TFII inh 54 | Gal4-VP16 ctr inactive | NR2F2 inh conf 47
CCOC(=O)N/N=C/c1c(C)nn(-c2ccccc2Cl)c1Cl	none
Cc1cc(C(=O)O[C@H]2CCC[C@]3(C(=O)N(Cc4ccccc4)c4ccccc43)[C@H]2NC(=O)CCc2ccccc2)no1	none (no result: NR5A2 inv ag, NCOA1 inh, SRC3 inh)
COc1ccc2c(c1)CCCN2C(=O)C1CCCN(S(=O)(=O)c2cccs2)C1 (centres undefined)	none (no result: NR5A2 inv ag, NCOA1 inh, SRC3 inh)
COc1ccc(S(=O)(=O)Nc2ccc(O)c(Sc3ncn[nH]3)c2)cc1	none
COC(=O)[C@@]12CCCCC3=C1N(CCC3)C(=O)[C@H]2CC(=O)NCC12CC3CC(CC(C3)C1)C2	none (no result: NR5A2 inv ag, NCOA1 inh, SRC3 inh)
CN(Cc1ccccc1)C(=O)c1cccc(NC(=O)Cc2ccc(NC(=O)C3CCN(C(=O)CCc4ccccc4)CC3)cc2)c1	COUP-TFII inh 69.8 | Gal4-VP16 ctr inactive | NR2F2 inh conf 42.6
COc1ccc2ccccc2c1/C=N\NC(=O)c1cccnc1	none
Cc1cccc(N2CC(C(=O)Nc3cccc(S(=O)(=O)N4CCCCC4)c3)CC2=O)c1C (centres undefined)	COUP-TFII inh 47 | Gal4-VP16 ctr inactive | NR2F2 inh conf inactive
CN=c1scc(-c2ccccc2F)n1/N=C/c1ccc[nH]1	NR5A2 inv ag 90.7, NCOA1 inh 92.3, NCOA2 inhibitor 90.6, SRC3 inh 91.7, COUP-TFII inh 106.5 | Gal4-VP16 ctr 86.0 | NR2F2 inh conf 107.0
Cc1ccc[n+](Cc2ccc([N+](=O)[O-])cc2)c1	none
CCOc1ccc(OCC)c(NC(=O)C2CCCN2S(=O)(=O)c2cccc3cccnc23)c1 (centres undefined)	COUP-TFII inh 40 | Gal4-VP16 ctr inactive | NR2F2 inh conf inactive
O=C(CSc1nnc(SCc2cccc3ccccc23)s1)Nc1ccccc1-c1ccccc1	none (no result: NR5A2 inv ag, NCOA1 inh, SRC3 inh)
CCOC(=O)c1ccc(NC(=O)CSc2nnc(-c3cccc(C)c3)n2C)cc1	none (no result: NR5A2 inv ag, NCOA1 inh, SRC3 inh)
CC(C)C[C@H](NC(=O)N1CCOCC1)C(=O)N1CCC[C@H]1C(=O)NCc1ccccc1	none (no result: NR5A2 inv ag, NCOA1 inh, SRC3 inh)
CCOC(=O)[C@@]12CCCC=C1N(CCc1ccc(Cl)cc1)C(=O)[C@H]2CC(=O)N1CCCC1	COUP-TFII inh 44 (no result: NR5A2 inv ag, NCOA1 inh, SRC3 inh) | Gal4-VP16 ctr inactive | NR2F2 inh conf 40
COc1ccc(-c2nc(-c3ccccn3)no2)cc1	NCOA2 inhibitor 75, SRC3 inh 69, COUP-TFII inh 83 | Gal4-VP16 ctr 60 | NR2F2 inh conf 81
CC(C)N1CCCCC(NC(=O)c2cccs2)C1=O (centres undefined)	none (no result: NR5A2 inv ag, NCOA1 inh, SRC3 inh)
CN(C(=O)c1cccc(NC(=O)Cc2ccc(NC(=O)C3CCCN(C(=O)CCc4ccccc4)C3)cc2)c1)C1CCCCC1 (centres undefined)	COUP-TFII inh 77.3 | Gal4-VP16 ctr inactive | NR2F2 inh conf 62.1
c1ccc(-c2csc3ncnc(NCc4ccccn4)c23)cc1	none
CCC(CO)Oc1cc(NCc2ccccc2O)c2ncn(C(C)C)c2c1 (centres undefined)	COUP-TFII inh 43 | Gal4-VP16 ctr inactive | NR2F2 inh conf 40
CCN(C1CCCCC1)S(=O)(=O)c1ccc(S(=O)(=O)NCc2ccncc2)cc1	COUP-TFII inh 55 | Gal4-VP16 ctr inactive | NR2F2 inh conf inactive
Cc1sc(-c2ccccn2)nc1OC(=O)c1ccc(F)cc1F	COUP-TFII inh 37.8 | Gal4-VP16 ctr inactive | NR2F2 inh conf inactive
C=CCn1c(Cc2cccs2)nnc1SCC(=O)Nc1ccc(C)cc1	none (no result: NR5A2 inv ag, NCOA1 inh, SRC3 inh)
CCOC(=O)C1CCN(S(=O)(=O)c2ccc3c(c2)NC(=O)C(C)S3)CC1 (centres undefined)	none
O=C(OCc1cn(Cc2ccc(Cl)cc2)nn1)N1CCCC1	none (no result: NR5A2 inv ag, NCOA1 inh, SRC3 inh)
NS(=O)(=O)c1ccc(CCNc2ncnc3sccc23)cc1	COUP-TFII inh 53 | Gal4-VP16 ctr inactive | NR2F2 inh conf inactive
CCOC(=O)[C@]12CCCC=C1N(Cc1ccc(OC)cc1)C(=O)[C@@H]2CC(=O)N1CCSCC1	none (no result: NR5A2 inv ag, NCOA1 inh, SRC3 inh)
C=CCN1C(=O)S/C(=C/c2ccc(Sc3nc4ccccc4[nH]3)o2)C1=O	COUP-TFII inh 46 | Gal4-VP16 ctr inactive | NR2F2 inh conf inactive
CN(C)S(=O)(=O)Oc1cccc(C(=O)Nc2ccc(Cl)cc2)c1	COUP-TFII inh 45 | Gal4-VP16 ctr inactive | NR2F2 inh conf inactive
CCC(=O)/C=C1/Sc2ccccc2N1CC	none
Cc1cccc(Cl)c1NC(=O)N1CCCN(c2nc3ccc(Cl)cc3s2)CC1	COUP-TFII inh 49 | Gal4-VP16 ctr inactive | NR2F2 inh conf 41
CC(=O)C(C(C)=O)c1c(Cl)c(O)c(O)c2c(C(=O)c3ccccc3)coc12	COUP-TFII inh 67.5 | Gal4-VP16 ctr 14.1 | NR2F2 inh conf 59.9
C[n+]1ccc(/C=C/c2c[nH]c3ccc(F)cc23)cc1	COUP-TFII inh 38 | Gal4-VP16 ctr inactive | NR2F2 inh conf inactive
CCN(CC)CCNC(=O)c1ccc2c(c1NCCO)C(=O)c1ccccc1C2=O	SRC3 inh 63, COUP-TFII inh 64 | Gal4-VP16 ctr inactive | NR2F2 inh conf inactive
CC(C)c1ccc(/C=C(\c2nc3ccccc3[nH]2)S(=O)(=O)c2ccccc2)cc1	NCOA2 inhibitor 53, SRC3 inh 73, COUP-TFII inh 40 | Gal4-VP16 ctr 31 | NR2F2 inh conf inactive
CC(=O)N1c2ccc(S(=O)(=O)N3CCC(C(=O)N4CCN(c5ccc(Cl)cc5)CC4)CC3)cc2CC1C (centres undefined)	COUP-TFII inh 44 | Gal4-VP16 ctr inactive | NR2F2 inh conf inactive
N#Cc1ccc(C(=O)Oc2coc(CSc3ncccn3)cc2=O)cc1	none (no result: NR5A2 inv ag, NCOA1 inh, NCOA2 inhibitor, SRC3 inh)
COc1ccc(C(=O)OCCN2CCN(C3CN(Cc4cn(Cc5cccc(F)c5)nn4)S(=O)(=O)C3)CC2)cc1OC (centres undefined)	none (no result: NR5A2 inv ag, NCOA1 inh, SRC3 inh)
O=C(NCCc1ccccc1F)c1ccc2c(c1)OCCO2	NCOA1 inh 76, NCOA2 inhibitor 90, SRC3 inh 74, COUP-TFII inh 96 | Gal4-VP16 ctr 63 | NR2F2 inh conf 84
Cc1ccc(S(=O)(=O)N(C)CCCC(=O)Nc2ccc(F)cc2)cc1	none
